MazF activator: MazEF (E. coli) toxin RNase activation; P0AE70; FAM/BHQ RNA-DNA oligo cleavage fluorescence, 5 h; activation, % at 20 µM; hit rate 0.32% among 350,000; in the data active = activation above about 50%
Target sequence (P0AE70 whole entry, looked up): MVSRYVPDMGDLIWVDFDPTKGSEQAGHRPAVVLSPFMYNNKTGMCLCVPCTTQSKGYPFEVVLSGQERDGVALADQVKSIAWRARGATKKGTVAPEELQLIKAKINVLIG
Anthrax LF prot: anthrax lethal factor protease inhibition; multiplex microsphere protease cleavage assay, LF; hit rate 0.12% among 360,000; P15917; inhibition, % at 10 µM; note: plate controls were buffer without enzyme for full effect and enzyme alone for no effect
Autofluor counter: compound fluorescence in toxin protease inhibitor counterscreen. compound autofluorescence counterscreen, microsphere flow cytometry; active compounds read high. fluorescence intensity (test concentration not listed). hit rate 3.1% among 360,000. AID 624483; in the data active = fluorescence intensity above about 16000; inconclusive = no clear call, values can overlap the other calls
BoNT F protease: BoNT F light chain protease inhibition | Multiplex microsphere protease cleavage assay, flow cytometry | inhibition, % at 10 µM | AID 588497 | hit rate 0.22% among 360,000; in the data active = inhibition above about 35%, passing the limit was not always enough; inconclusive = no clear call, values can overlap the other calls; note: plate controls were buffer without enzyme for full effect and enzyme alone for no effect
BoNT-A LC inh2: BoNT A light chain protease inhibition | multiplex microsphere protease substrate cleavage, flow cytometry | inhibition, % at 10 µM | hit rate 0.17% among 360,000; note: plate controls were buffer without enzyme for full effect and enzyme alone for no effect
The depositor's hits bear a star. An excerpt weighted towards active compounds, which were near 3.7% of everything screened. Cut-off read from the data, not from the text of the source, unless noted: active = inhibition above about 30%; inconclusive = no clear call, values can overlap the other calls; inactive = below that.

Results for O=C1CCC(C(=O)OCC(=O)N2N=C3/C(=C/c4ccccc4)CCCC3C2c2ccccc2)N1 (centres undefined) ?
MazF activator: 1; Anthrax LF prot: 0; Autofluor counter: 20500*; BoNT F protease: -1; BoNT-A LC inh2: inconclusive

Results for O=C(Cc1cccs1)NCc1ccccc1F ?
MazF activator: 2; Anthrax LF prot: 0; Autofluor counter: 21726*; BoNT F protease: -5; BoNT-A LC inh2: -5

How did C[C@H](CO)N1C[C@H](C)[C@@H](CN(C)C(=O)Nc2ccc(C(F)(F)F)cc2)Oc2ccc(NS(=O)(=O)c3cccs3)cc2C1=O do in these assays?
MazF activator: 2; Anthrax LF prot: -10; Autofluor counter: 2927; BoNT F protease: -10; BoNT-A LC inh2: -1

What do the screens show for `CCc1ccc(OCCNC(=O)c2ccc(S(=O)(=O)N(C)C)cc2)cc1`?
MazF activator: 2; Anthrax LF prot: -2; Autofluor counter: 22522*; BoNT F protease: 0; BoNT-A LC inh2: 0

Results for Cn1c(C(=O)Nc2ccc3c(c2)OCO3)cc2c(=O)n(C)c3ccccc3c21 ?
MazF activator: -1; Anthrax LF prot: -3; Autofluor counter: 5868; BoNT F protease: -4; BoNT-A LC inh2: 0

Results for Cc1ccc(SCc2cc(=O)[nH]c(/N=C(\N)Nc3ccc(C)c(C)c3)n2)cc1 ?
MazF activator: -2; Anthrax LF prot: -1; Autofluor counter: 25207*; BoNT F protease: -8; BoNT-A LC inh2: -3

How did Nc1ccc(N2CCCCC2)cc1N1CCCCC1 do in these assays?
MazF activator: 7; Anthrax LF prot: -15; Autofluor counter: 1778; BoNT F protease: -83; BoNT-A LC inh2: 2

Results for Cc1ccc(-n2nc3c(N4CCC(C(=O)NCc5ccccc5C)CC4)nnc(C)c3c2C)cc1 ?
MazF activator: 9; Anthrax LF prot: 1; Autofluor counter: 16178*; BoNT F protease: 10; BoNT-A LC inh2: -4

What do the screens show for `COc1ccc(CCNC(=O)c2ccc3c(c2)SC2=NS(=O)(=O)CCN23)cc1`?
MazF activator: 9; Anthrax LF prot: 5; Autofluor counter: 4404; BoNT F protease: 6; BoNT-A LC inh2: 0

How did CCN1/C(=C2\OC(=S)N(C)C2=O)Sc2ccccc21 do in these assays?
MazF activator: 7; Anthrax LF prot: 2; Autofluor counter: 4639; BoNT F protease: 8; BoNT-A LC inh2: 0

How did CCOC(=O)c1c(-c2ccccc2)nc2c(C)cccn12 do in these assays?
MazF activator: 4; Anthrax LF prot: 3; Autofluor counter: 5263; BoNT F protease: 4; BoNT-A LC inh2: 0

Results for Cc1cc2c(c(=O)n1CCN(C)C)C(c1ccc(Br)cc1)C(C#N)=C(N)O2 (centres undefined) ?
MazF activator: -2; Anthrax LF prot: -2; Autofluor counter: 3269; BoNT F protease: 2; BoNT-A LC inh2: 0

How did O=C(/C=C\c1ccc(-c2cccc([N+](=O)[O-])c2)o1)N1CCOCC1 do in these assays?
MazF activator: 11; Anthrax LF prot: 7; Autofluor counter: 4179; BoNT F protease: -3; BoNT-A LC inh2: 1

Results for c1ccc(-c2nnc(SCc3nc4ccccc4[nH]3)n2Cc2ccco2)cc1 ?
MazF activator: 0; Anthrax LF prot: -1; Autofluor counter: 22637*; BoNT F protease: 4; BoNT-A LC inh2: inconclusive

How did CN(C(=O)Nc1ccc(Cl)cc1Cl)[C@H]1c2cc(Br)ccc2OC[C@H]1CO do in these assays?
MazF activator: -13; Anthrax LF prot: -2; Autofluor counter: 10495; BoNT F protease: -12; BoNT-A LC inh2: -2

What do the screens show for `CC(C)N(C(=O)Cn1cc(S(=O)(=O)CC(=O)NCc2ccc(F)cc2)c2ccccc21)C(C)C`?
MazF activator: 2; Anthrax LF prot: -4; Autofluor counter: 6297; BoNT F protease: -3; BoNT-A LC inh2: -3

What do the screens show for `COc1cc(/C=N/NC(=O)c2cccnc2)ccc1OC(=O)c1ccc2c(c1)OCO2`?
MazF activator: 72*; Anthrax LF prot: -9; Autofluor counter: 4281; BoNT F protease: -4; BoNT-A LC inh2: -1

Results for CCOc1ccc(NC(=O)CN(C)C(=O)c2cn(-c3ccccc3)nc2-c2cccs2)cc1OCC ?
MazF activator: 1; Anthrax LF prot: 4; Autofluor counter: 5762; BoNT F protease: 7; BoNT-A LC inh2: 2

How did CCSc1nc2ccccc2n1C(=O)c1ccc(S(=O)(=O)N2CCCCC2)cc1 do in these assays?
MazF activator: -62; Anthrax LF prot: -2; Autofluor counter: 20953*; BoNT F protease: -4; BoNT-A LC inh2: -3

Results for COc1ccc(-c2nnc(SCCC(=O)O)n2-c2ccccc2)cc1OC ?
MazF activator: 0; Anthrax LF prot: -2; Autofluor counter: 25005*; BoNT F protease: -8; BoNT-A LC inh2: -5

Results for C#CCNC(=O)c1csc([C@@H]2O[C@H](CO)[C@@H](O)[C@H]2O)n1 ?
Anthrax LF prot: -2; Autofluor counter: 2843; BoNT F protease: 1; BoNT-A LC inh2: 0

What do the screens show for `CC(=O)Nc1nnc(SCc2cc(=O)c(OC(=O)c3ccccc3)co2)s1`?
MazF activator: 1; Anthrax LF prot: 10; Autofluor counter: 4975; BoNT F protease: 3; BoNT-A LC inh2: 22

Results for CCN(CC(=O)Nc1ccc(NC(C)=O)cc1)C(=O)/C=C/c1ccc(S(=O)(=O)N2CCCCCC2)cc1 ?
MazF activator: 0; Anthrax LF prot: -1; Autofluor counter: 6047; BoNT F protease: -1; BoNT-A LC inh2: -1

How did CCCCSc1nc2c(cc1C#N)CCC2 do in these assays?
MazF activator: -13; Anthrax LF prot: -1; Autofluor counter: 20908*; BoNT F protease: -3; BoNT-A LC inh2: -1

What do the screens show for `CC(C(=O)NCC1(c2ccccc2)CCCC1)N1CCOCC1` (centres undefined)?
MazF activator: 5; Anthrax LF prot: 0; Autofluor counter: 23756*; BoNT F protease: 0; BoNT-A LC inh2: -1

How did Oc1ccc(C(=S)N2CCCCC2)cc1Cl do in these assays?
MazF activator: -6; Anthrax LF prot: -2; Autofluor counter: 24104*; BoNT F protease: -6; BoNT-A LC inh2: -2

What do the screens show for `Nc1nnc(COc2cccc(C(F)(F)F)c2)s1`?
MazF activator: 8; Anthrax LF prot: -1; Autofluor counter: 5746; BoNT F protease: 10; BoNT-A LC inh2: 0

How did COc1ccc(OC)c(N2C(=O)C(Cl)=C(N3CCCCC3)C2=O)c1 do in these assays?
MazF activator: 3; Anthrax LF prot: 2; Autofluor counter: 21020*; BoNT F protease: 9; BoNT-A LC inh2: 9

How did CCn1c(=O)cc(SCC(=O)NCc2cccnc2)c2ccccc21 do in these assays?
MazF activator: -1; Anthrax LF prot: 0; Autofluor counter: 9751; BoNT F protease: -2; BoNT-A LC inh2: 0

How did O=C(c1ccccc1)N1CCCC(C(=O)N2CCCCCC2)C1 (centres undefined) do in these assays?
MazF activator: 3; Anthrax LF prot: -3; Autofluor counter: 24585*; BoNT F protease: -6; BoNT-A LC inh2: -3

How did CC(C)NC(=O)c1cccc2c1-c1ccccc1C2=O do in these assays?
MazF activator: 4; Anthrax LF prot: 4; Autofluor counter: 4165; BoNT F protease: 3; BoNT-A LC inh2: 1
